# PubChem BioAssay (NCI)
# Compounds without any hit were thinned out: in the full panel of roughly 79,000, 15% have a hit. A number with no mark means an inactive call. Active and inactive are the calls of the source. No stated cut-off is given here; in the data, active means growth inhibition above about 70%; inactive means the rest.
# Columns and labels:
# [1] = NCI Yeast Anticancer Drug Screen. Data for the rad52 strain (AID 147);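 further: 0% = growth of vehicle-treated control cultures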; settings: S. cerevisiae rad52 mutant growth inhibition, hits give high values
# Summary of the method: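 Genetically altered yeast (DNA damage repair defect) treated with compound; inhibition calculated relative to vehicle.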
# [2] = NCI Yeast Anticancer Drug Screen. Data for the wt1 strain (AID 149);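 further: 0% = growth of vehicle-treated wt1 cultures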; settings: S. cerevisiae wt1 strain (SPY 50644) growth inhibition, hits give high values
# Summary of the method: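 Measured: growth of wt1 yeast under compound versus vehicle treatment, reported as inhibition.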
# [3] = NCI Yeast Anticancer Drug Screen. Data for the rad50EPP+ strain (AID 151);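 further: 0% = growth of vehicle-treated control cultures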; settings: S. cerevisiae rad50 mutant strain, hits give high values
# Summary of the method: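 Strain rad50EPP+; compound exposure; % growth inhibition vs vehicle.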
# [4] = NCI Yeast Anticancer Drug Screen. Data for the mgt1 strain (AID 153); settings: S. cerevisiae mgt1 mutant growth inhibition, hits give high values
# Summary of the method: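 Read-out: yeast growth inhibition vs vehicle control. Strain mgt1, drawn from a panel altered in DNA damage repair or cell cycle control.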
# [5] = NCI Yeast Anticancer Drug Screen. Data for the rad50 strain (AID 155);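 further: 0% = growth of vehicle-only cultures of the same strain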; settings: S. cerevisiae rad50 strain growth inhibition, hits give high values
# Summary of the method: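 Growth of the mutant yeast was measured after compound exposure and referenced to vehicle-treated cultures.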
# [6] = NCI Yeast Anticancer Drug Screen. Data for the mec2-1 strain (AID 157); settings: S. cerevisiae mec2-1 strain, hits give high values
# Summary of the method: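 Cells of the genetically defined mec2-1 yeast strain are incubated with test compound. Inhibition of growth is calculated against vehicle-treated controls.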
# [7] = NCI Yeast Anticancer Drug Screen. Data for the rad14 strain (AID 159);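 further: 0% = growth of vehicle-treated control cultures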; settings: S. cerevisiae rad14 strain growth inhibition, hits give high values
# Summary of the method: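 Here, inhibition of yeast growth was measured after compound exposure, using a strain with a genetic defect in DNA damage repair and vehicle-treated cultures as the reference.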
# [8] = NCI Yeast Anticancer Drug Screen. Data for the sgs1 mgt1 strain (AID 161);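 further: 0% = growth of cultures given vehicle only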; settings: S. cerevisiae sgs1 mgt1 strain, hits give high values
# Summary of the method: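 Genetically altered yeast, compound exposure, growth inhibition relative to vehicle.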
# [9] = NCI Yeast Anticancer Drug Screen. Data for the CLN2oe strain (AID 163);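 further: 0% = growth of vehicle-only control cultures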; settings: S. cerevisiae CLN2oe strain, hits give high values
# Summary of the method: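 Strain altered in cell-cycle control, incubated with compound; growth compared to solvent-treated controls.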
# [10] = NCI Yeast Anticancer Drug Screen. Data for the cln2 rad14 strain (AID 165);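 further: 0% = growth equal to vehicle treated cultures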; settings: S. cerevisiae cln2 rad14 strain, hits give high values
# Summary of the method: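 The screen exposed genetically defined yeast (cln2 rad14) to test compounds and scored growth inhibition relative to vehicle-treated controls.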
# [11] = NCI Yeast Anticancer Drug Screen. Data for the bub3 strain (AID 167); settings: S. cerevisiae bub3 mutant strain, hits give high values
# Summary of the method: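 Whole-cell yeast assay. The mutant strain was incubated with compounds, and growth inhibition was determined by comparison with vehicle-treated cells.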
# [12] = NCI Yeast Anticancer Drug Screen. Data for the wt2 strain (AID 169);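 further: 0% = growth of vehicle-treated yeast cultures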; settings: S. cerevisiae wt2 strain growth inhibition, hits give high values
# Summary of the method: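 Steps: yeast strain treated with compound; growth recorded; inhibition calculated relative to cultures given vehicle alone.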
# [13] = NCI Yeast Anticancer Drug Screen. Data for the mlh1 strain (AID 171);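 further: 0% = growth of vehicle-treated control cultures of the same strain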; settings: S. cerevisiae mlh1 strain growth inhibition, hits give high values
# Summary of the method: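 Yeast screen: mutant strain plus compound, growth scored against vehicle control wells.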
# [14] = NCI Yeast Anticancer Drug Screen. Data for the mlh1 rad18 strain (AID 175); settings: S. cerevisiae mlh1 rad18 strain growth inhibition, hits give high values
# Summary of the method: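 Compound-treated yeast growth, normalised to vehicle controls. Strain bears defined DNA repair mutations.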
# [15] = NCI Yeast Anticancer Drug Screen. Data for the rad18 strain (AID 177); settings: S. cerevisiae rad18 mutant growth inhibition, hits give high values
# Summary of the method: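 Inhibition values reflect reduced yeast growth compared with vehicle-treated controls, using a strain engineered with a DNA damage repair defect.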
# [16] = NCI Yeast Anticancer Drug Screen. Data for the sgs1 strain (AID 173);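 further: 0% = growth of vehicle-only control cultures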; settings: S. cerevisiae sgs1 mutant, hits give high values
# Summary of the method: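 Inhibition of yeast growth served as the measure. The mutant strain was treated with each compound, and growth was normalised to cultures receiving vehicle alone.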
# [17] = at 5.0 µM (retest, dose inferred, filed as 0.5)
# [18] = at 50.0 µM (retest, dose inferred, filed as 5.0)
compound,measurement,setting,value
O=C1N=C2SC=C(NC(=S)Nc3ccccc3)N2NC12c1ccccc1-c1ccccc12,growth inhibition,[1]; at 1.2 µM,11%
same,growth inhibition,[1]; at 3.7 µM,12%
same,growth inhibition,[1]; at 11.0 µM,19%
same,growth inhibition,[1]; at 33.0 µM,46%
same,growth inhibition,[1]; at 100.0 µM,73% (active)
same,growth inhibition,[2]; at 1.2 µM,3%
same,growth inhibition,[2]; at 3.7 µM,3%
same,growth inhibition,[2]; at 11.0 µM,7%
same,growth inhibition,[2]; at 33.0 µM,38%
same,growth inhibition,[2]; at 100.0 µM,78% (active)
same,growth inhibition,[3]; at 1.2 µM,2%
same,growth inhibition,[3]; at 3.7 µM,7%
same,growth inhibition,[3]; at 11.0 µM,5%
same,growth inhibition,[3]; at 33.0 µM,11%
same,growth inhibition,[3]; at 100.0 µM,16%
same,growth inhibition,[4]; at 1.2 µM,6%
same,growth inhibition,[4]; at 3.7 µM,6%
same,growth inhibition,[4]; at 11.0 µM,30%
same,growth inhibition,[4]; at 33.0 µM,77% (active)
same,growth inhibition,[4]; at 100.0 µM,88% (active)
same,growth inhibition,[5]; at 1.2 µM,6%
same,growth inhibition,[5]; at 3.7 µM,0%
same,growth inhibition,[5]; [17],1%
same,growth inhibition,[5]; at 11.0 µM,4%
same,growth inhibition,[5]; at 33.0 µM,49%
same,growth inhibition,[5]; [18],48%
same,growth inhibition,[5]; at 50.0 µM,78% (active)
same,growth inhibition,[5]; at 100.0 µM,76% (active)
same,growth inhibition,[6]; at 1.2 µM,15%
same,growth inhibition,[6]; at 3.7 µM,13%
same,growth inhibition,[6]; [17],-11%
same,growth inhibition,[6]; at 11.0 µM,22%
same,growth inhibition,[6]; at 33.0 µM,57%
same,growth inhibition,[6]; [18],8%
same,growth inhibition,[6]; at 50.0 µM,45.9%
same,growth inhibition,[6]; at 100.0 µM,81% (active)
same,growth inhibition,[7]; at 1.2 µM,10%
same,growth inhibition,[7]; at 3.7 µM,3%
same,growth inhibition,[7]; at 11.0 µM,14%
same,growth inhibition,[7]; at 33.0 µM,49%
same,growth inhibition,[7]; at 100.0 µM,84% (active)
same,growth inhibition,[8]; [17],-8%
same,growth inhibition,[8]; [18],44%
same,growth inhibition,[8]; at 50.0 µM,25.6%
same,growth inhibition,[9]; at 1.2 µM,12%
same,growth inhibition,[9]; at 3.7 µM,4%
same,growth inhibition,[9]; at 11.0 µM,13%
same,growth inhibition,[9]; at 33.0 µM,64%
same,growth inhibition,[9]; at 100.0 µM,76% (active)
same,growth inhibition,[10]; [17],-4%
same,growth inhibition,[10]; [18],15%
same,growth inhibition,[10]; at 50.0 µM,57.9%
same,growth inhibition,[11]; at 1.2 µM,10%
same,growth inhibition,[11]; at 3.7 µM,5%
same,growth inhibition,[11]; [17],-14%
same,growth inhibition,[11]; at 11.0 µM,11%
same,growth inhibition,[11]; at 33.0 µM,54%
same,growth inhibition,[11]; [18],46%
same,growth inhibition,[11]; at 50.0 µM,74.7% (active)
same,growth inhibition,[11]; at 100.0 µM,70% (active)
same,growth inhibition,[12]; at 1.2 µM,2%
same,growth inhibition,[12]; at 3.7 µM,4%
same,growth inhibition,[12]; at 11.0 µM,23%
same,growth inhibition,[12]; at 33.0 µM,76% (active)
same,growth inhibition,[12]; at 100.0 µM,90% (active)
same,growth inhibition,[13]; at 1.2 µM,10%
same,growth inhibition,[13]; at 3.7 µM,8%
same,growth inhibition,[13]; at 11.0 µM,20%
same,growth inhibition,[13]; at 33.0 µM,59%
same,growth inhibition,[13]; at 100.0 µM,81% (active)
same,growth inhibition,[14]; [17],-10%
same,growth inhibition,[14]; [18],41%
same,growth inhibition,[14]; at 50.0 µM,69.7%
same,growth inhibition,[15]; at 1.2 µM,14%
same,growth inhibition,[15]; at 3.7 µM,19%
same,growth inhibition,[15]; at 11.0 µM,24%
same,growth inhibition,[15]; at 33.0 µM,49%
same,growth inhibition,[15]; at 100.0 µM,77% (active)
CCCCOP(=O)(CCCP(=O)(OCCCC)OCCCC)OCCCC,growth inhibition,[1]; at 1.2 µM,0%
same,growth inhibition,[1]; at 3.7 µM,0%
same,growth inhibition,[1]; at 11.0 µM,3%
same,growth inhibition,[1]; at 33.0 µM,4%
same,growth inhibition,[1]; at 100.0 µM,97% (active)
same,growth inhibition,[2]; at 1.2 µM,-3%
same,growth inhibition,[2]; at 3.7 µM,0%
same,growth inhibition,[2]; at 11.0 µM,0%
same,growth inhibition,[2]; at 33.0 µM,5%
same,growth inhibition,[2]; at 100.0 µM,94% (active)
same,growth inhibition,[3]; at 1.2 µM,-4%
same,growth inhibition,[3]; at 3.7 µM,-4%
same,growth inhibition,[3]; at 11.0 µM,-3%
same,growth inhibition,[3]; at 33.0 µM,-3%
same,growth inhibition,[3]; at 100.0 µM,-2%
same,growth inhibition,[4]; at 1.2 µM,-3%
same,growth inhibition,[4]; at 3.7 µM,-3%
same,growth inhibition,[4]; at 11.0 µM,-1%
same,growth inhibition,[4]; at 33.0 µM,10%
same,growth inhibition,[4]; at 100.0 µM,42%
same,growth inhibition,[5]; at 1.2 µM,-1%
same,growth inhibition,[5]; at 3.7 µM,1%
same,growth inhibition,[5]; [17],7%
same,growth inhibition,[5]; at 11.0 µM,1%
same,growth inhibition,[5]; at 33.0 µM,7%
same,growth inhibition,[5]; [18],66%
same,growth inhibition,[5]; at 50.0 µM,2.05%
same,growth inhibition,[5]; at 100.0 µM,97% (active)
same,growth inhibition,[6]; at 1.2 µM,-6%
same,growth inhibition,[6]; at 3.7 µM,-3%
same,growth inhibition,[6]; [17],-7%
same,growth inhibition,[6]; at 11.0 µM,2%
same,growth inhibition,[6]; at 33.0 µM,7%
same,growth inhibition,[6]; [18],48%
same,growth inhibition,[6]; at 50.0 µM,49.5%
same,growth inhibition,[6]; at 100.0 µM,95% (active)
same,growth inhibition,[7]; at 1.2 µM,0%
same,growth inhibition,[7]; at 3.7 µM,3%
same,growth inhibition,[7]; at 11.0 µM,9%
same,growth inhibition,[7]; at 33.0 µM,20%
same,growth inhibition,[7]; at 100.0 µM,90% (active)
same,growth inhibition,[8]; [17],12%
same,growth inhibition,[8]; [18],50%
same,growth inhibition,[8]; at 50.0 µM,-2.15%
same,growth inhibition,[9]; at 1.2 µM,1%
same,growth inhibition,[9]; at 3.7 µM,-3%
same,growth inhibition,[9]; at 11.0 µM,7%
same,growth inhibition,[9]; at 33.0 µM,29%
same,growth inhibition,[9]; at 100.0 µM,81% (active)
same,growth inhibition,[10]; [17],7%
same,growth inhibition,[10]; [18],38%
same,growth inhibition,[10]; at 50.0 µM,1.1%
same,growth inhibition,[11]; at 1.2 µM,-5%
same,growth inhibition,[11]; at 3.7 µM,-3%
same,growth inhibition,[11]; [17],0%
same,growth inhibition,[11]; at 11.0 µM,-2%
same,growth inhibition,[11]; at 33.0 µM,1%
same,growth inhibition,[11]; [18],4%
same,growth inhibition,[11]; at 50.0 µM,19.2%
same,growth inhibition,[11]; at 100.0 µM,79% (active)
same,growth inhibition,[12]; at 1.2 µM,-2%
same,growth inhibition,[12]; at 3.7 µM,-5%
same,growth inhibition,[12]; at 11.0 µM,-4%
same,growth inhibition,[12]; at 33.0 µM,0%
same,growth inhibition,[12]; at 100.0 µM,96% (active)
same,growth inhibition,[16]; at 1.2 µM,-3%
same,growth inhibition,[16]; at 3.7 µM,-1%
same,growth inhibition,[16]; at 11.0 µM,0%
same,growth inhibition,[16]; at 33.0 µM,5%
same,growth inhibition,[16]; at 100.0 µM,93% (active)
same,growth inhibition,[14]; [17],-2%
same,growth inhibition,[14]; [18],17%
same,growth inhibition,[14]; at 50.0 µM,42.2%
same,growth inhibition,[15]; at 1.2 µM,-7%
same,growth inhibition,[15]; at 3.7 µM,0%
same,growth inhibition,[15]; at 11.0 µM,5%
same,growth inhibition,[15]; at 33.0 µM,8%
same,growth inhibition,[15]; at 100.0 µM,95% (active)
